# High-throughput results (PubChem)
# The list is not random: actives were taken first. Their share in the collection is about 3.5%.
# MITF inh: inhibitors of human MITF | O75030 | AlphaScreen MITF homodimerization, bead proximity signal | inhibition, % at 2.6 µM | hit rate 0.91% among 650,000 | AID 1259374; in the data active = inhibition above about 50%
# TEAD-YAP inh: TEAD-YAP interaction inhibition | inhibition, % at 9.12 µM | HEK-TIYL cells, TEAD-Gal4/YAP UAS-luciferase luminescence | hit rate 1.4% among 640,000 | AID 1259422; in the data active = inhibition above about 32%
# FBW7 act: human FBW7 E3 ligase activation, primary screen; Q969H0; AlphaScreen FBW7–phospho-cyclin E peptide binding, activator screen; normalized activity (activation), % at 26.1 µM; hit rate 0.13% among 650,000; AID 1259310; in the data active = normalized activity above about 1.9%;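 also: purified mutant Fbw7 with reduced substrate affinity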
# GPR151 activ: activates the human receptor GPR151; Q8TDV0; PathHunter beta-arrestin GPR151 cells, luminescence; activation, % at 11.2 µM; hit rate 1% among 650,000; AID 1508602; in the data active = activation above about 4.9%
# Target sequence (Q8TDV0 whole entry, looked up): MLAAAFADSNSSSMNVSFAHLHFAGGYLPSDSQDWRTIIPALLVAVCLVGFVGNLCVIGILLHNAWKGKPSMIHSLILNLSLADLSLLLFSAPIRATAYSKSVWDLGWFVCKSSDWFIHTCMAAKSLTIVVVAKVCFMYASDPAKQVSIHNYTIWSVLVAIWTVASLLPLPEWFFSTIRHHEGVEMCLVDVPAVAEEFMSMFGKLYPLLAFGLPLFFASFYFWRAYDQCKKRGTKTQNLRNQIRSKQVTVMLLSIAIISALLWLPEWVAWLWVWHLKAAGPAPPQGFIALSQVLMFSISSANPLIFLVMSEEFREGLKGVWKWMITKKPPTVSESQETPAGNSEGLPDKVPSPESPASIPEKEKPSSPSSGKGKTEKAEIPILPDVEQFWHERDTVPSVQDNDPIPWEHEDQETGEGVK
# A number is an active result; - = inactive; ! = not confirmed by another sample.
SMILES,MITF inh,TEAD-YAP inh,FBW7 act,GPR151 activ
CC(=O)NCC1Cc2cccc(-c3ccccc3C(F)(F)F)c2O1 (stereo not drawn),-,-,-,-
COC(=O)C1=C(OC)C(=O)OC12C=CC(=O)C=C2,-,79.8,-,-
COc1ccccc1NC(=O)Cn1cnc2sc(C(=O)Nc3ccc(C)c(F)c3)c(C)c2c1=O,-,-,1.9,-
COc1ccc(CN2CCOCC2)c(OC)c1,-,-,-,-
O=C(NCC1CCCN(Cc2ccon2)C1)C1(c2ccc(Cl)cc2)CC1 (stereo not drawn),-,-,-,-
Fc1ccc(C2=NNC(=NC3CC3)SC2)cc1F,-,65,-,-
COCCNC(=O)C1CC(c2ccc(OC)c(OC)c2)=NO1 (stereo not drawn),-,-,-,-
COc1ccc(S(=O)(=O)OCC(F)(F)[N+](=O)[O-])cc1Br,-,44,-,-
O=C(Nc1nccs1)c1cc2c(s1)CCCC2,-,65,-,-
O=[N+]([O-])c1ccc(OCCCn2cncn2)cc1,-,-,-,-
CC1(C)CC(=O)C2=C(C1)NC(=S)NC2c1ccccc1 (stereo not drawn),-,55,-,-
O=C(COc1ccc(Br)cc1)Nc1ccccn1,-,62,-,-
O=c1c(-c2cnn(-c3ccccc3)c2)coc2c(O)c(O)ccc12,-,-,-,-
O=C(CN1CCC(O)(c2cccnc2)CC1)OC1CCCCC1,-,-,-,-
Cc1cc(C)cc(Oc2c(C(F)(F)F)oc3cc(OC(=O)c4cccs4)ccc3c2=O)c1,-,-,-,-
CCNc1nc(NCC)nc(Sc2ccc([N+](=O)[O-])cc2[N+](=O)[O-])n1,-,51,-,-
Cc1ccc(OCc2nc(SCC(=O)NNC(=O)c3ccccc3)n[nH]2)cc1,-,-,-,-
CCN(CC)c1ccc(/C=N\NC(=O)c2ccc(O)cc2)cc1,-,-,-,-
O=C(c1ccc2c(c1)OCO2)N1CCN(Cc2ccc3c(c2)OCO3)CC1,-,-,-,-
O=C(C1CCCC1)N1CCC2(CC1)OCc1cc(Br)ccc1O2,-,-,-,-
O=C(CCS(=O)(=O)c1ccc2c(c1)SCC(=O)N2)Nc1ccccn1,-,-,-,-
COc1cc2[nH]c(=S)n(C3CC3)c(=O)c2cc1OC,-,-,-,-
c1ccc(N2CCN(Cc3nnnn3Cc3cccs3)CC2)cc1,-,-,-,-
Cc1ccc(N=c2oc3ccccc3cc2-c2nc3ccccc3s2)cc1,-,-,-,-
COc1ccc(/C=N/Nc2ccc(C(=O)O)cc2)cc1Br,-,45,-,-
SMILES,MITF inh,TEAD-YAP inh,FBW7 act,GPR151 activ
CCOc1ccccc1NS(=O)(=O)c1ccc(OC)c(C)c1,-,-,-,-
O=C(c1ccco1)N1CC[C@H]2[C@H](CCCN2C(=O)c2ccc(N3CCCC3=O)cc2)C1,-,-,-,-
CN(C)C(=O)Cn1c(SCC(=O)N2CCCc3ccccc32)nc2ccccc21,-,35,-,-
CN(C)CCN(CC1CCCC1)C(=O)Nc1ccc(-c2cn[nH]c2)cc1N(C)CCN(C)C,-,35.8,-,-
CCCCC(=O)Nc1cc(OC)c(OC)cc1C(=O)O,-,-,2.2,-
CN(CCc1ccccn1)Cc1ccc(Br)cc1,-,-,-,-
O=C(CCSc1ccc(F)cc1)Nc1ccc(S(=O)(=O)Nc2ncccn2)cc1,-,-,-,-
CC1(c2nc(-c3ccc(C(F)(F)F)cc3)no2)Oc2ccccc2NC1=O (stereo not drawn),-,-,-,-
CCN(CC)C(=O)c1ccc2nc(NC(=O)c3ccc([N+](=O)[O-])cc3)sc2c1,-,84,-,-
CCOC(=O)C1CCC(CN(Cc2ccc(Cl)cc2)S(=O)(=O)c2ccc(F)c(C(=O)Nc3c(C)cccc3CC)c2)CC1 (stereo not drawn),-,-,-,-
CCC(C)CNC(=O)C1CCN(C2CCN(Cc3cccc(C)n3)CC2)CC1 (stereo not drawn),-,-,-,-
N#Cc1cc2c(N)c(C(=O)c3ccc4c(c3)OCO4)sc2nc1N,-,-,5.1,-
CC(C)C(=O)Nc1ccc2nn(-c3ccccc3)nc2c1,-,46,-,-
CC(C)C(NC(=O)OC(C)(C)C)C(=O)N1CCCC1C(N)=O (stereo not drawn),-,-,2.0,-
O=C(Cc1ccc(F)cc1)Nc1ccc(F)c(F)c1F,-,-,-,-
Cc1cc(N(C)C)nc(NCCNS(=O)(=O)c2cc(Cl)ccc2Cl)n1,-,-,-,-
Cc1csc(SCC(=O)c2cc(C)n(Cc3cccs3)c2C)n1,-,59.2,-,-
Cc1ccc(-c2cc(-c3ccccc3)no2)c(O)c1,-,52,-,-
CCCN(CCC)CCCN1C(=O)C2C(C(=O)Nc3ccc(F)c(Cl)c3)C3C=CC2(O3)C1C(=O)NC1CCCC(C)C1C (stereo not drawn),-,-,-,-
CCC1=C[C@@H]2CN(C1)Cc1c([nH]c3ccccc13)[C@@](C(=O)OC)(c1cc3c(cc1OC)N(C)[C@H]1[C@@](O)(C(=O)OC)[C@H](OC(C)=O)[C@]4(CC)C=CCN5CC[C@]31[C@@H]54)C2,-,65,-,-
O=C(O)CNc1cc(N2CCCCC2)c2noc3c2c1C(=O)c1ccccc1-3,-,59,-,-
OCC1CCCN1c1nc(NC2CCN(Cc3ccccc3)CC2)c2ncn(C3CCCCC3)c2n1 (stereo not drawn),-,-,-,-
CN1CCN(Cc2cc(COCc3ccccc3)c3cccnc3c2O)CC1,101,74,-,-
O=C(O)c1n[nH]c2c1CCCC2,-,-,-,-
CCCCCCCc1c2c(C)c(C(=O)OCC)nc-2cc2n1CC(C)=C2C,-,42.0,-,-
SMILES,MITF inh,TEAD-YAP inh,FBW7 act,GPR151 activ
CCOC(=O)CNc1ncnc2scc(-c3ccccc3)c12,-,35,-,-
O=C(Nc1ccc2c(c1)OCO2)C1CCN(c2ccc(NCc3cccnc3)nn2)CC1,-,-,-,-
CC1=C(C(=O)OCc2ccccc2)C(c2cn(-c3ccccc3)nc2-c2ccc(F)cc2)C(C(=O)OCc2ccccc2)=C(C)N1,-,-,1.9,-
Cc1cc(NC(=O)CSc2nc3ccccc3c(=O)n2CCCN2CCCCC2)n[nH]1,-,83.6,-,-
CCN(CC)Cc1cc(Cl)c2cccnc2c1O,55,74,-,-
CCOC(=O)C1(Cc2ccc(Cl)cc2)CCN(C(=O)C2CCCN(CC)C2)CC1 (stereo not drawn),-,-,-,-
CCCn1c(=O)c2c(nc3n(-c4ccccc4C)c(C)cn23)n(C)c1=O,-,-,-,-
CC[n+]1c(C)n(CCOCCn2c(C)[n+](CC)c3ccc(Cl)cc32)c2cc(Cl)ccc21,-,-,-,-
CC(C)N(CCNc1nc(Nc2ccc(-n3ccnc3)cc2)nc2c1ncn2C(C)C)C(C)C,-,59.6,-,-
COC(=O)c1ccc(NC(=O)c2cc(OC(C)=O)cc(OC(C)=O)c2)cc1,-,45,-,-
COc1cccc2c(SCC(=O)Nc3ccc4c(c3)OCO4)nccc12,-,48,-,-
COc1ccc(Br)cc1/C=C/C(=O)c1cccc(NC(C)=O)c1,-,75,-,-
CCCOc1ccc(NC(=O)CC2C(=O)N(c3ccc(OC)cc3)C(=S)N2CCCN2CCC(Cc3ccccc3)CC2)cc1 (stereo not drawn),-,-,-,-
O=c1c(-c2ccc(O)cc2)coc2cc(O)ccc12,-,73!,-,-
Cn1ncc2cc(Nc3ncc4ccc(-c5cn[nH]c5)cc4n3)ccc21,-,71,-,-
COc1cc(C(=O)NN2C(=O)c3ccccc3C2=O)cc(OC)c1OC,-,52,-,-
